Source: publication PMC7862700, “An all-to-all approach to the identification of sequence-specific readers for epigenetic DNA modifications on cytosine”

Assays:
Test in all cases: DAPPL (digital affinity profiling via proximity ligation, sequencing); 10 mM Tris-HCl pH 7.5, 50 mM NaCl, 1 mM DTT, 4% glycerol, room temperature, 30 min; GST-TFs on glutathione beads, 16-mer random dsDNA library, 0.1% formaldehyde crosslink after washing; high values mean tight binding
FEV = target: T1, FEV (Homo sapiens, UniProt Q99581 1-238); settings: protein: recombinant; tags: N-terminal GST; dsDNA, one strand shown
T1 sequence: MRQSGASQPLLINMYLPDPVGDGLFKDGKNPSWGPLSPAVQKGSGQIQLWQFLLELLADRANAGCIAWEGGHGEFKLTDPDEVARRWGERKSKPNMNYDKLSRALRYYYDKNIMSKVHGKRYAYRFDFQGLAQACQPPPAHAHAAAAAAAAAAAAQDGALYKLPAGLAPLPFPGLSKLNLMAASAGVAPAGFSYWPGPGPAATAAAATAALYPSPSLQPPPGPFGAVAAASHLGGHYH
Summary of the method: (§1)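 Each value of binding signal is a hexamer's read frequency for a factor divided by the same hexamer's frequency in the tag-only sample. Barcoded, bead-captured GST fusions of human transcription factors made in yeast were pooled with that sample and incubated with 200 nmole of a random double-stranded 16-mer DNA library in Tris/NaCl/DTT/glycerol buffer at room temperature for 30 min. Washing, 0.1% formaldehyde crosslinking, proximity ligation, PCR and Illumina NextSeq500 sequencing followed.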

ETV5 = ETV5 (Homo sapiens, UniProt P41161 1-510); settings: protein: recombinant; tags: N-terminal GST; dsDNA, one strand shown
Summary of the method: as §1

HSF1 = HSF1 (Homo sapiens, UniProt Q00613 1-529); settings: protein: recombinant; tags: N-terminal GST; chain copies: 3; dsDNA, one strand shown
Summary of the method: as §1

SPIC = target: T2, SPIC (Homo sapiens, UniProt Q8N5J4 1-248); settings: protein: recombinant; tags: N-terminal GST; dsDNA, one strand shown
T2 sequence: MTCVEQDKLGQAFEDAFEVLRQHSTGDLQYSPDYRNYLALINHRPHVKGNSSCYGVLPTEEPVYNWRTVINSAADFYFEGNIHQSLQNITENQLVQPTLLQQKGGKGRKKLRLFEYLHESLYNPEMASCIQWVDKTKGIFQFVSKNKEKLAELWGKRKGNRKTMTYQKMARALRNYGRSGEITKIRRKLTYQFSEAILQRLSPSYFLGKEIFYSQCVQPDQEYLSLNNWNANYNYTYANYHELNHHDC
Summary of the method: as §1

ELF4 = ELF4 (Homo sapiens, UniProt Q99607 1-663); settings: protein: recombinant; tags: N-terminal GST; dsDNA, one strand shown
Summary of the method: as §1

ELK4 = target: T3, ELK4 (Homo sapiens, UniProt P28324-2 1-405); settings: protein: recombinant; tags: N-terminal GST; dsDNA, one strand shown
T3 sequence: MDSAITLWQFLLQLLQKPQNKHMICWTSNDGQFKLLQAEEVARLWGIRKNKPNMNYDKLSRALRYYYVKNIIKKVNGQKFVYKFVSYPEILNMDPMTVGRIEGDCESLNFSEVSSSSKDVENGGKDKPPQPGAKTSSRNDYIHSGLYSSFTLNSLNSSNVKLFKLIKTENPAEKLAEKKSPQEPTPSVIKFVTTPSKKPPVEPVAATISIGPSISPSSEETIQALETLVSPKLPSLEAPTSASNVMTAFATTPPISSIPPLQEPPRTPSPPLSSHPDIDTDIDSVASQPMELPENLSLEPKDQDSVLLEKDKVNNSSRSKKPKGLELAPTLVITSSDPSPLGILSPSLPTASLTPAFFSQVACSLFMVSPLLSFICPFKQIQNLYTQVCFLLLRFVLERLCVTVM
Summary of the method: as §1

ETV2 = target: T4, ETV2 (Homo sapiens, UniProt O00321 1-342); settings: protein: recombinant; tags: N-terminal GST; dsDNA, one strand shown
T4 sequence: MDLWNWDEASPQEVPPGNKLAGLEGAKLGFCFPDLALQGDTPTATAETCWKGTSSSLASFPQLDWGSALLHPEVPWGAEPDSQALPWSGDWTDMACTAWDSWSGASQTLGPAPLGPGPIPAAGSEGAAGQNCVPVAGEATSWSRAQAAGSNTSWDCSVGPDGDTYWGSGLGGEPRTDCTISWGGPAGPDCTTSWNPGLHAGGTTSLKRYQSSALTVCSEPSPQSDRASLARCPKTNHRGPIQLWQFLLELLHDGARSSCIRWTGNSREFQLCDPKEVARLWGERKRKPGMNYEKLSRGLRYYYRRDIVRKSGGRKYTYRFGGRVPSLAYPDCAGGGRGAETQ
Summary of the method: as §1

ELF3 = target: T5, ELF3 (Homo sapiens, UniProt P78545 1-371); settings: protein: recombinant; tags: N-terminal GST; dsDNA, one strand shown
T5 sequence: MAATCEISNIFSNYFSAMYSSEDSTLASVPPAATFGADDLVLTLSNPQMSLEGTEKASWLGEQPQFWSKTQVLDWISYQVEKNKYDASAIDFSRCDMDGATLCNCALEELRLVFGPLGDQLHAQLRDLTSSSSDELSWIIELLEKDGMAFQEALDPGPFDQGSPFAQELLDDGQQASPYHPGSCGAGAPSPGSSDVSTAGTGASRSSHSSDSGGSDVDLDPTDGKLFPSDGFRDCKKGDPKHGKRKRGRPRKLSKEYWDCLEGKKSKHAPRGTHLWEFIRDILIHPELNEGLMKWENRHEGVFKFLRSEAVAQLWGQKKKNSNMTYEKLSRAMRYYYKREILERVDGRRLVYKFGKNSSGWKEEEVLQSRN
Summary of the method: as §1

CRX = CRX (Homo sapiens, UniProt O43186 1-299); settings: protein: recombinant; tags: N-terminal GST; dsDNA, one strand shown
Summary of the method: as §1

ETV1 = ETV1 (Homo sapiens, UniProt P50549 1-477); settings: protein: recombinant; tags: N-terminal GST; dsDNA, one strand shown
Summary of the method: as §1

HSF1, sequence (Q00613 whole entry): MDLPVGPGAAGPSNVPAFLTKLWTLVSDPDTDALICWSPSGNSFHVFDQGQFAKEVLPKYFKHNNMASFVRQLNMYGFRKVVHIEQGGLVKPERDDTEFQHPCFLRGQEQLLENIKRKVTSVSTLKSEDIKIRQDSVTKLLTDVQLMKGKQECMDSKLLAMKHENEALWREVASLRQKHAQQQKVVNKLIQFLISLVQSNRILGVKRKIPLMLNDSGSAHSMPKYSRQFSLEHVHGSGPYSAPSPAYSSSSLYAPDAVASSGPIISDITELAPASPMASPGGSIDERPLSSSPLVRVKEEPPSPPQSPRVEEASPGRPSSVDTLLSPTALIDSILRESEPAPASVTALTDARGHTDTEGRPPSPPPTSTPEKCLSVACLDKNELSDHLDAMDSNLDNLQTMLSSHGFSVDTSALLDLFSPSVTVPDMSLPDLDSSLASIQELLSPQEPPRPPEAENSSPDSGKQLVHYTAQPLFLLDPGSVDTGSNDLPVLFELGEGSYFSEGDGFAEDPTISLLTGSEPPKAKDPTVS
CRX, sequence (O43186 whole entry): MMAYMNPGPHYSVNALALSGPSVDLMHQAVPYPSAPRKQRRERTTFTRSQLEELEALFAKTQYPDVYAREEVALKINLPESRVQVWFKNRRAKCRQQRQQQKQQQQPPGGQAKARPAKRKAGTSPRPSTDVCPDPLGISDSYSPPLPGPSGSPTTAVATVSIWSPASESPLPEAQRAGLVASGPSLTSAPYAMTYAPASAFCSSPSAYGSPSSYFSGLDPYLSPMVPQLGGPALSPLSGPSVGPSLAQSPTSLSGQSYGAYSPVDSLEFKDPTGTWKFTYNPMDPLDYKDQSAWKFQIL
ELF4, sequence (Q99607 whole entry): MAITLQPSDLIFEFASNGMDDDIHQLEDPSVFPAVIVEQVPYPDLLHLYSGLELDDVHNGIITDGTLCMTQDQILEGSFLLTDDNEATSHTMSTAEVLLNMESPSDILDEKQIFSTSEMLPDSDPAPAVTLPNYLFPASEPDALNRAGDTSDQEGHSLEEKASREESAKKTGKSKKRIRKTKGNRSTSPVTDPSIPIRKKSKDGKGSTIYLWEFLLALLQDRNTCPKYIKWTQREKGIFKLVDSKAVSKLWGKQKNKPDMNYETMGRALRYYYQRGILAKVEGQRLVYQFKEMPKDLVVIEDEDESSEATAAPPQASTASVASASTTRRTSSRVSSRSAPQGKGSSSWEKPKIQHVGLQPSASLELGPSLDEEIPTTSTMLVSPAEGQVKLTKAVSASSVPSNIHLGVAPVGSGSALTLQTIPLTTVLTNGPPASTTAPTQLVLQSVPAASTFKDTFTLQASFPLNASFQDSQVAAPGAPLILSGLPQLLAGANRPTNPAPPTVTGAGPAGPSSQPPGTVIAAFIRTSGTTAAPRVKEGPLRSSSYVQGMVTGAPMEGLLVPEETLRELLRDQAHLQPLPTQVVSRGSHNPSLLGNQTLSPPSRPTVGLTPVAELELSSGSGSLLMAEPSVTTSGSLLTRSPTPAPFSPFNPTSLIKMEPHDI
ETV1, sequence (P50549 whole entry): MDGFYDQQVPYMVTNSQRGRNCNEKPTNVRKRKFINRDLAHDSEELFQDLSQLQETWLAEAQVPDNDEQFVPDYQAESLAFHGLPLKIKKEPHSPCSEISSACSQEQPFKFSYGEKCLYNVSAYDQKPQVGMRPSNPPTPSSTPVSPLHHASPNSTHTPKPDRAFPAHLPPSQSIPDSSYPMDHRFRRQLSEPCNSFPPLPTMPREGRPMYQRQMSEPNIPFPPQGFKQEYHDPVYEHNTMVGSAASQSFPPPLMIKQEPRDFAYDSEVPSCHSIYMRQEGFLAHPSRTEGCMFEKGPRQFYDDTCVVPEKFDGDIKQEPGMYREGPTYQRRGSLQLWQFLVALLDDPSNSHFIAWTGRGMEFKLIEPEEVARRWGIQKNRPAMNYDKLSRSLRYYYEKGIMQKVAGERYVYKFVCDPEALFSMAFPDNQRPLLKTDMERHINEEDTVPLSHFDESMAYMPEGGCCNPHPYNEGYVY
ETV5, sequence (P41161 whole entry): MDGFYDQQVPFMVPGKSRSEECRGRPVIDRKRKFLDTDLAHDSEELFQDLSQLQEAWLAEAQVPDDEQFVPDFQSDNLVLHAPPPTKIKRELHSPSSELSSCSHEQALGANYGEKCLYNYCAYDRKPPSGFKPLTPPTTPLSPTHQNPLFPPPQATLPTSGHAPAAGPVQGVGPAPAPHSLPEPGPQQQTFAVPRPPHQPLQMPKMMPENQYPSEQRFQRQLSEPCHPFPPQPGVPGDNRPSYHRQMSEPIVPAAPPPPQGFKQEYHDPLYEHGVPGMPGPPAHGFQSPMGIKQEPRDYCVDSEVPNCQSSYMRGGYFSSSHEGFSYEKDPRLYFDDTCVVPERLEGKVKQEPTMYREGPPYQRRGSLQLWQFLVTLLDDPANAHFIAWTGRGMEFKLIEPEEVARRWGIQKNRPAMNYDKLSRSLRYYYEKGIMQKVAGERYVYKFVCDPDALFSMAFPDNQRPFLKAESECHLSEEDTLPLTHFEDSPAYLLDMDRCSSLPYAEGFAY

| Sequence | binding signal (FEV) | binding signal (ETV5) | binding signal (HSF1) | binding signal (SPIC) | binding signal (ELF4) | binding signal (ELK4) | binding signal (ETV2) | binding signal (ELF3) | binding signal (CRX) | binding signal (ETV1) |
| --- | --- | --- | --- | --- | --- | --- | --- | --- | --- | --- |
| ATTTAG | 1.08 fold enrichment (6-mer frequency, TF over GST control) | 1.06 fold enrichment (6-mer frequency, TF over GST control) | 1.37 fold enrichment (6-mer frequency, TF over GST control) | 1.2 fold enrichment (6-mer frequency, TF over GST control) | 1.05 fold enrichment (6-mer frequency, TF over GST control) | 1.17 fold enrichment (6-mer frequency, TF over GST control) | 1.3 fold enrichment (6-mer frequency, TF over GST control) | 1.17 fold enrichment (6-mer frequency, TF over GST control) | 1.66 fold enrichment (6-mer frequency, TF over GST control) | 1.11 fold enrichment (6-mer frequency, TF over GST control) |
| ACTCTT | 1.18 fold enrichment (6-mer frequency, TF over GST control) | 1.29 fold enrichment (6-mer frequency, TF over GST control) | 1.12 fold enrichment (6-mer frequency, TF over GST control) | 1.3 fold enrichment (6-mer frequency, TF over GST control) | 1.26 fold enrichment (6-mer frequency, TF over GST control) | 1.35 fold enrichment (6-mer frequency, TF over GST control) | 1.31 fold enrichment (6-mer frequency, TF over GST control) | 1.14 fold enrichment (6-mer frequency, TF over GST control) | 1.19 fold enrichment (6-mer frequency, TF over GST control) | 1.33 fold enrichment (6-mer frequency, TF over GST control) |
| AACCTG | 1.2 fold enrichment (6-mer frequency, TF over GST control) | 1.16 fold enrichment (6-mer frequency, TF over GST control) | 1.03 fold enrichment (6-mer frequency, TF over GST control) | 1.04 fold enrichment (6-mer frequency, TF over GST control) | 1.25 fold enrichment (6-mer frequency, TF over GST control) | 1.3 fold enrichment (6-mer frequency, TF over GST control) | 1.16 fold enrichment (6-mer frequency, TF over GST control) | 1.12 fold enrichment (6-mer frequency, TF over GST control) | 1.1 fold enrichment (6-mer frequency, TF over GST control) | 1.14 fold enrichment (6-mer frequency, TF over GST control) |
| CTCCAC | 1.42 fold enrichment (6-mer frequency, TF over GST control) | 1.42 fold enrichment (6-mer frequency, TF over GST control) | 1.26 fold enrichment (6-mer frequency, TF over GST control) | 1.17 fold enrichment (6-mer frequency, TF over GST control) | 1.4 fold enrichment (6-mer frequency, TF over GST control) | 1.46 fold enrichment (6-mer frequency, TF over GST control) | 1.3 fold enrichment (6-mer frequency, TF over GST control) | 1.27 fold enrichment (6-mer frequency, TF over GST control) | 1.17 fold enrichment (6-mer frequency, TF over GST control) | 1.25 fold enrichment (6-mer frequency, TF over GST control) |
| TTCCAA | 1.26 fold enrichment (6-mer frequency, TF over GST control) | 1.18 fold enrichment (6-mer frequency, TF over GST control) | 1.47 fold enrichment (6-mer frequency, TF over GST control) | 1.31 fold enrichment (6-mer frequency, TF over GST control) | 1.27 fold enrichment (6-mer frequency, TF over GST control) | 1.31 fold enrichment (6-mer frequency, TF over GST control) | 1.29 fold enrichment (6-mer frequency, TF over GST control) | 1.16 fold enrichment (6-mer frequency, TF over GST control) | 1.39 fold enrichment (6-mer frequency, TF over GST control) | 1.21 fold enrichment (6-mer frequency, TF over GST control) |
| ATGCGA | 1.17 fold enrichment (6-mer frequency, TF over GST control) | 1.17 fold enrichment (6-mer frequency, TF over GST control) | 1.22 fold enrichment (6-mer frequency, TF over GST control) | 1.26 fold enrichment (6-mer frequency, TF over GST control) | 1.29 fold enrichment (6-mer frequency, TF over GST control) | 1.33 fold enrichment (6-mer frequency, TF over GST control) | 1.34 fold enrichment (6-mer frequency, TF over GST control) | 1.31 fold enrichment (6-mer frequency, TF over GST control) | 1.27 fold enrichment (6-mer frequency, TF over GST control) | 1.16 fold enrichment (6-mer frequency, TF over GST control) |
| GCTAAA | 1.05 fold enrichment (6-mer frequency, TF over GST control) | 1.15 fold enrichment (6-mer frequency, TF over GST control) | 1.17 fold enrichment (6-mer frequency, TF over GST control) | 1.09 fold enrichment (6-mer frequency, TF over GST control) | 1.06 fold enrichment (6-mer frequency, TF over GST control) | 1.11 fold enrichment (6-mer frequency, TF over GST control) | 1.12 fold enrichment (6-mer frequency, TF over GST control) | 1.07 fold enrichment (6-mer frequency, TF over GST control) | 1.4 fold enrichment (6-mer frequency, TF over GST control) | 1.26 fold enrichment (6-mer frequency, TF over GST control) |
